In ChEMBL document CHEMBL2218924, “A broad activity screen in support of a chemogenomic map for kinase signalling research and drug discovery” (Biochem J, 2013):

Key:
[1] = target: T1, Activin receptor type-1B (Homo sapiens) (UniProt P36896); settings: at 1 µM
T1 sequence (whole entry): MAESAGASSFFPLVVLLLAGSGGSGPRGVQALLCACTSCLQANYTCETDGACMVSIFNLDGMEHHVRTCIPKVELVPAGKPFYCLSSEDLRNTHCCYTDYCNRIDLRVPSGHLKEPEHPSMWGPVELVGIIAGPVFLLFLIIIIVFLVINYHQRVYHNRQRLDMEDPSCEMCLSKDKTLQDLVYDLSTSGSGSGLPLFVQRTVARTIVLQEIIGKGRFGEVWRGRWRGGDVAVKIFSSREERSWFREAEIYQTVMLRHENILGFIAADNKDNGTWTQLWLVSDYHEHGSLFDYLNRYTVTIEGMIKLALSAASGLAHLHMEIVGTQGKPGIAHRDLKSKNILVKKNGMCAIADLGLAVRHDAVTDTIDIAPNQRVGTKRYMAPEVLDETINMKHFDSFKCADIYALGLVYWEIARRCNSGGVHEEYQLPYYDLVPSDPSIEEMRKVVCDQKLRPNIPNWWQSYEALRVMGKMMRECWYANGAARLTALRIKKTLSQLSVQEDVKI

[2] = target: T2, AMP-activated protein kinase (AMPK) alpha-1/beta-1/gamma-1 (Homo sapiens) (UniProt P54619+Q9Y478+Q13131); settings: at 1 µM
[3] = target: T2, AMP-activated protein kinase (AMPK) alpha-1/beta-1/gamma-1 (Homo sapiens); settings: at 10 µM
[4] = target: T3, AMP-activated protein kinase, AMPK (Homo sapiens) (UniProt P54646+O43741+P54619+Q9UGJ0+Q9Y478+Q13131+Q9UGI9); settings: at 1 µM
[5] = target: T3, AMP-activated protein kinase, AMPK (Homo sapiens); settings: at 10 µM
[6] = target: T4, NUAK family SNF1-like kinase 1 (Homo sapiens) (UniProt O60285); settings: at 10 µM
T4 sequence (whole entry): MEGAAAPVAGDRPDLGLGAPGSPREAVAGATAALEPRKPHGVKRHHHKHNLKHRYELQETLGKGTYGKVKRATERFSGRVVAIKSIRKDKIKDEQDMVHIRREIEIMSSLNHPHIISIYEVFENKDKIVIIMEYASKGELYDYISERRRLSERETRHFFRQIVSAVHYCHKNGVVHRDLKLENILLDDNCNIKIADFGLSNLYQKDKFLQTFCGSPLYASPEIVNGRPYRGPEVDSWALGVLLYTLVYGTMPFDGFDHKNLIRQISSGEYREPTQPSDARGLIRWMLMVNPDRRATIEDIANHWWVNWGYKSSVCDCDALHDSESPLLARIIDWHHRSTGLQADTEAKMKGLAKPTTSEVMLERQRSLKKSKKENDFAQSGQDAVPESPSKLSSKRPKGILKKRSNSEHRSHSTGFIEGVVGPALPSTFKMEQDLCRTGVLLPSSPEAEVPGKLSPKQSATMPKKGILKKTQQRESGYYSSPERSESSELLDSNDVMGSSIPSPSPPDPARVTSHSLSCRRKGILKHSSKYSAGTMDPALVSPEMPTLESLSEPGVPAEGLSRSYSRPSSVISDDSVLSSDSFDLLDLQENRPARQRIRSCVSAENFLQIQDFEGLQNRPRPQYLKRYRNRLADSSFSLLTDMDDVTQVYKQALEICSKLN

[7] = target: T5, Mitogen-activated protein kinase kinase kinase 5 (Homo sapiens) (UniProt Q99683); settings: at 1 µM
T5 sequence (whole entry): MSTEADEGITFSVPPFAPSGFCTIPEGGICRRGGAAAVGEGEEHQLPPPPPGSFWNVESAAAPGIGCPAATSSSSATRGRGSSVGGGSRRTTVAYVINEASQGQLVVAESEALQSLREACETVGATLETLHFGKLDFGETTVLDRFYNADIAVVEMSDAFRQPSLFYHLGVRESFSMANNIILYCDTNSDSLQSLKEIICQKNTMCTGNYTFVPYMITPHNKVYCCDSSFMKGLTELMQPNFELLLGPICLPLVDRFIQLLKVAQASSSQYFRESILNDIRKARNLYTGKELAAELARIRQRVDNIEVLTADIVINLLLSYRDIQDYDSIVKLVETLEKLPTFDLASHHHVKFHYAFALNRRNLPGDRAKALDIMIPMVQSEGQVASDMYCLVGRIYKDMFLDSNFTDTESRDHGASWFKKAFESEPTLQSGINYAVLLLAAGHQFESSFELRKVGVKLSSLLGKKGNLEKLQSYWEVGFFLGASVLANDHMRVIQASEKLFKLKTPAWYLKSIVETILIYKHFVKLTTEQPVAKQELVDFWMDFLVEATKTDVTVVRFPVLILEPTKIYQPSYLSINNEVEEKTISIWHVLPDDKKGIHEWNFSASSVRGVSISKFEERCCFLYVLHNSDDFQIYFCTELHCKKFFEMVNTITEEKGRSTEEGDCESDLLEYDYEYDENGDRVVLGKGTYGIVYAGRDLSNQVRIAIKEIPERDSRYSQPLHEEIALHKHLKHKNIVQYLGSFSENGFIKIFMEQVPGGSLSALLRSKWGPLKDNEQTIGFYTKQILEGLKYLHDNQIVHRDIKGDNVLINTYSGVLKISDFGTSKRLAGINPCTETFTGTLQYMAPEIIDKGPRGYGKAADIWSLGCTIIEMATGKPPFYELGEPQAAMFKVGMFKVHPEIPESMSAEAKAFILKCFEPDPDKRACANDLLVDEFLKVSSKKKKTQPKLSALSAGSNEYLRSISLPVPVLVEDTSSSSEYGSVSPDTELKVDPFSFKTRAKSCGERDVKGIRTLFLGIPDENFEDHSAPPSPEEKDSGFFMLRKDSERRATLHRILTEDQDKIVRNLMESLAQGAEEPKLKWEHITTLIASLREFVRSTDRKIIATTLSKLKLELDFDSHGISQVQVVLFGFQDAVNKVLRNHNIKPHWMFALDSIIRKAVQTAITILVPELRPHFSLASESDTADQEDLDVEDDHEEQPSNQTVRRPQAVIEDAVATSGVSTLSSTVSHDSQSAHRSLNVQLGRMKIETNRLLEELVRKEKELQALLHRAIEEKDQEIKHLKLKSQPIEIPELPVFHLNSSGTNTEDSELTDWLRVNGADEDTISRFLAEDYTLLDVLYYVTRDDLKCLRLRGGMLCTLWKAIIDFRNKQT

[8] = target: Platelet-derived growth factor receptor alpha (Homo sapiens) (UniProt P16234); settings: at 1 µM
[9] = target: Platelet-derived growth factor receptor alpha (Homo sapiens) (UniProt P16234); settings: at 10 µM
[10] = target: Platelet-derived growth factor receptor beta (Homo sapiens) (UniProt P09619); settings: at 1 µM
[11] = target: Platelet-derived growth factor receptor beta (Homo sapiens) (UniProt P09619); settings: at 10 µM
[12] = target: cAMP-dependent protein kinase catalytic subunit alpha (Homo sapiens) (UniProt P17612); settings: at 1 µM
[13] = target: cAMP-dependent protein kinase catalytic subunit alpha (Homo sapiens) (UniProt P17612); settings: at 10 µM
[14] = target: T4, NUAK family SNF1-like kinase 1 (Homo sapiens); settings: at 1 µM
[15] = target: RAC-gamma serine/threonine-protein kinase (Homo sapiens) (UniProt Q9Y243); settings: at 10 µM
[16] = target: ALK tyrosine kinase receptor (Homo sapiens) (UniProt Q9UM73); settings: at 10 µM
[17] = target: RAC-gamma serine/threonine-protein kinase (Homo sapiens) (UniProt Q9Y243); settings: at 1 µM
[18] = target: T6, 3-phosphoinositide-dependent protein kinase 1 (Homo sapiens) (UniProt O15530); settings: at 1 µM
T6 sequence (whole entry): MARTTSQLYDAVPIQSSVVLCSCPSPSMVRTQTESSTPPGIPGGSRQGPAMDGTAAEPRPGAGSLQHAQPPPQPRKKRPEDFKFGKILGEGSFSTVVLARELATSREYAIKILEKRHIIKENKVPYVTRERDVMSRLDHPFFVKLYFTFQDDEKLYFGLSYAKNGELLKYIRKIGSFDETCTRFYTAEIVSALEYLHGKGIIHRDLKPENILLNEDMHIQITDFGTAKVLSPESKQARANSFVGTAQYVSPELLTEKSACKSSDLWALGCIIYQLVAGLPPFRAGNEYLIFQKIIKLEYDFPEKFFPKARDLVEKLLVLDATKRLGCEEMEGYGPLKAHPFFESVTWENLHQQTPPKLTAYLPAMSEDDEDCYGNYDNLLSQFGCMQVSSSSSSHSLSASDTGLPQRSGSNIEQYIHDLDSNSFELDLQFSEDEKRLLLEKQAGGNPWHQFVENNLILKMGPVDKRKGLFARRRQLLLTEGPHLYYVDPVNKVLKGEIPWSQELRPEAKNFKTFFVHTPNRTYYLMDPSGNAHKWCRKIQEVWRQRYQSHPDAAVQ

[19] = target: T6, 3-phosphoinositide-dependent protein kinase 1 (Homo sapiens); settings: at 10 µM
[20] = target: T1, Activin receptor type-1B (Homo sapiens); settings: at 10 µM

Chain of ALK tyrosine kinase receptor (Homo sapiens) (Q9UM73 19-1620 limits assumed): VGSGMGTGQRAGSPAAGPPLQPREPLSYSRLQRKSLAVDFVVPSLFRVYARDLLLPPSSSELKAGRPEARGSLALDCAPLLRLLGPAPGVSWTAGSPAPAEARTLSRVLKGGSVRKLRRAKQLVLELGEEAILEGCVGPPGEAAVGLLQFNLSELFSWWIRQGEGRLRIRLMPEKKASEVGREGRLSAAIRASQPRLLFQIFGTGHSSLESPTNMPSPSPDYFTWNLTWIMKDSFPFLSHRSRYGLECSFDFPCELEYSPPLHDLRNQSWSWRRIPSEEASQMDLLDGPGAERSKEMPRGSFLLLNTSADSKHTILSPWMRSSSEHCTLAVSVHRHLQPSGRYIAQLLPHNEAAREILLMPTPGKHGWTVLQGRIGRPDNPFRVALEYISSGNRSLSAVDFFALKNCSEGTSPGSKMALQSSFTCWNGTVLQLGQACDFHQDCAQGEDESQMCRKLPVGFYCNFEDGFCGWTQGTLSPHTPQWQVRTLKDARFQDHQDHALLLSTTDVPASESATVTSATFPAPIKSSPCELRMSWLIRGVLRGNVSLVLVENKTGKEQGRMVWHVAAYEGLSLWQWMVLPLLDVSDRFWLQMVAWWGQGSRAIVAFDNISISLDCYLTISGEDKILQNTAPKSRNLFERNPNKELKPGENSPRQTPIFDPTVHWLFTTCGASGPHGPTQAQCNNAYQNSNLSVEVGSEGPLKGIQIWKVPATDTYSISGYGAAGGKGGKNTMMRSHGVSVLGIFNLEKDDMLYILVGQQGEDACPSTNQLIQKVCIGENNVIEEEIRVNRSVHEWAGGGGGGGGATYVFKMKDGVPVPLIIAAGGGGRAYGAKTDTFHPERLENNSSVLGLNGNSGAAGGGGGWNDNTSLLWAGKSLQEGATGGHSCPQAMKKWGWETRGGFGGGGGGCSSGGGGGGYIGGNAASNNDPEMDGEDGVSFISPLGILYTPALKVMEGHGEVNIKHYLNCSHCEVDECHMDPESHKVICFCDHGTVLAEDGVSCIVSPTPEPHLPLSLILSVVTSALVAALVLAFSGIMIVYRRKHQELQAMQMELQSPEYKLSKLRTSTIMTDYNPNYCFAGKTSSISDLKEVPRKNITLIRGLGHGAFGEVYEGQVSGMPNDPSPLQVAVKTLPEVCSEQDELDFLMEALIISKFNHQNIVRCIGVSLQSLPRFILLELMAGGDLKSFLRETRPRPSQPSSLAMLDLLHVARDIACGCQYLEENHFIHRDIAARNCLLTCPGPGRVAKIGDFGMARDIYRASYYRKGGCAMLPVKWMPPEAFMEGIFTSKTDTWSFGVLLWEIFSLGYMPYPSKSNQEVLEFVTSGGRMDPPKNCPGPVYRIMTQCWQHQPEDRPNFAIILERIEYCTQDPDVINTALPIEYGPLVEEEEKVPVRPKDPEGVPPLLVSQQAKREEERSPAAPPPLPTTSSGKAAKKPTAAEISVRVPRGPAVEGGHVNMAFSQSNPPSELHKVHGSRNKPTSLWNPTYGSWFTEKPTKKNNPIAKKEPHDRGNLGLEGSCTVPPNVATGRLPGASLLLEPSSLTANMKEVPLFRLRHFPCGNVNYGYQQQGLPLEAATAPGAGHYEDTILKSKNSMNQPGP
Chain of Platelet-derived growth factor receptor alpha (Homo sapiens) (P16234 whole entry): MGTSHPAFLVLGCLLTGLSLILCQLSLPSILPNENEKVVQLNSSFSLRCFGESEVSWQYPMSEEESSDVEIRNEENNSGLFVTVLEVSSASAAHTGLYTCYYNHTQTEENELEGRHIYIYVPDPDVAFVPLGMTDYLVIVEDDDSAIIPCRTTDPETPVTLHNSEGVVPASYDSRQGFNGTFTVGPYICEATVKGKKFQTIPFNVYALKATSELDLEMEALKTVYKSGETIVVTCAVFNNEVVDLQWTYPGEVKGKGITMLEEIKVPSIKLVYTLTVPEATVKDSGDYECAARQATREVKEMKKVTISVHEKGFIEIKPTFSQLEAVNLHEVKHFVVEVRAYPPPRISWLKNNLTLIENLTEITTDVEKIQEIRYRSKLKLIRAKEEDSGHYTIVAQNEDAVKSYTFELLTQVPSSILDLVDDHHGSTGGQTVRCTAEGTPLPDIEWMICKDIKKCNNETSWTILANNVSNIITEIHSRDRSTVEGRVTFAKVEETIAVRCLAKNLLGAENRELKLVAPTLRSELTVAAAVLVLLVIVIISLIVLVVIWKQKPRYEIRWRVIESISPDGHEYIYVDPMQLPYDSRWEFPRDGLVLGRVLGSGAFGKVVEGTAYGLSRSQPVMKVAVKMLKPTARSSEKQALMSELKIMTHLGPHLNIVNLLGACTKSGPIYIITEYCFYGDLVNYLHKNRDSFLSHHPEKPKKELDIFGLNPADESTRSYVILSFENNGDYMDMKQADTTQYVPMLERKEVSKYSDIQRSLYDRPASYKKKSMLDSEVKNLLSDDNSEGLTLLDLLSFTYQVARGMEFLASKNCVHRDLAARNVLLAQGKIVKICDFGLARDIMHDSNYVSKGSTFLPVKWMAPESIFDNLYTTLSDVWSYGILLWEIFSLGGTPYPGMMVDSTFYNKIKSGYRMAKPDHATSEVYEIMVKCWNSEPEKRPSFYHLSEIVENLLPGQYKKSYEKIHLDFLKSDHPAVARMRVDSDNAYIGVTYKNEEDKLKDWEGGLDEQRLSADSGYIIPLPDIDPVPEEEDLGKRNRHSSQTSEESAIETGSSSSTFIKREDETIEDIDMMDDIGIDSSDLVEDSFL
T2 sequence (P54619 whole entry): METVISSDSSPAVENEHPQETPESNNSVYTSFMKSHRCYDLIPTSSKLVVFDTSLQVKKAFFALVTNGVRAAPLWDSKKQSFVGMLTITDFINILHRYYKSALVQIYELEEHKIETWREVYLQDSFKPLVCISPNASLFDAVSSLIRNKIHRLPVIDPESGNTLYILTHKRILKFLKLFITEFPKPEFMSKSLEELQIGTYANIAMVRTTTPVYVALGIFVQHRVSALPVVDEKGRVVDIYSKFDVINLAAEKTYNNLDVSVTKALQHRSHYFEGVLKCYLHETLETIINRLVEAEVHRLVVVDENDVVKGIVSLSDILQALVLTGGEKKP
T2 sequence (Q13131 whole entry partner): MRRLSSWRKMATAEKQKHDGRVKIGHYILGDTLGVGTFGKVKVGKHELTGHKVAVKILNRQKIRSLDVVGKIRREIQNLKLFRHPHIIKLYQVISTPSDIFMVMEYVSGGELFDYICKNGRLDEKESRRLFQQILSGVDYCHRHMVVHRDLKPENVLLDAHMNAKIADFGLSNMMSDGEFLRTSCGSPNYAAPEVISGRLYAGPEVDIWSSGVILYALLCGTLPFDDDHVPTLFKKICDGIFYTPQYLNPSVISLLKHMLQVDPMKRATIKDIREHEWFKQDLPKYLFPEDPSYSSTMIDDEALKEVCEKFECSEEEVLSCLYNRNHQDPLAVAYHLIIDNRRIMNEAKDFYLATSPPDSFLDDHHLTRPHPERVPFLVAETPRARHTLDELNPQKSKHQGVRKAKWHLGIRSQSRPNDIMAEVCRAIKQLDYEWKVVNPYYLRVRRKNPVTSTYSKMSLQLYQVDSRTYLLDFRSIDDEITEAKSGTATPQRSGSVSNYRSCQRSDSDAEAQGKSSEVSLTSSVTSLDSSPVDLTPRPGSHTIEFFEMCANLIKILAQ
T2 sequence (Q9Y478 2-270 partner limits assumed): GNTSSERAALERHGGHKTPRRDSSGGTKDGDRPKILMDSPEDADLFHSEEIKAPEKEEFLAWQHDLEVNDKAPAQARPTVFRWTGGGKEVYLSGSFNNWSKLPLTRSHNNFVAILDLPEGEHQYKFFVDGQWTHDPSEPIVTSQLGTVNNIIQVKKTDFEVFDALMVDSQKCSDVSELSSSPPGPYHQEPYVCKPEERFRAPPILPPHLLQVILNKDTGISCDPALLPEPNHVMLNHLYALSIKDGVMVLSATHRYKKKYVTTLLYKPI
Chain of RAC-gamma serine/threonine-protein kinase (Homo sapiens) (Q9Y243 whole entry): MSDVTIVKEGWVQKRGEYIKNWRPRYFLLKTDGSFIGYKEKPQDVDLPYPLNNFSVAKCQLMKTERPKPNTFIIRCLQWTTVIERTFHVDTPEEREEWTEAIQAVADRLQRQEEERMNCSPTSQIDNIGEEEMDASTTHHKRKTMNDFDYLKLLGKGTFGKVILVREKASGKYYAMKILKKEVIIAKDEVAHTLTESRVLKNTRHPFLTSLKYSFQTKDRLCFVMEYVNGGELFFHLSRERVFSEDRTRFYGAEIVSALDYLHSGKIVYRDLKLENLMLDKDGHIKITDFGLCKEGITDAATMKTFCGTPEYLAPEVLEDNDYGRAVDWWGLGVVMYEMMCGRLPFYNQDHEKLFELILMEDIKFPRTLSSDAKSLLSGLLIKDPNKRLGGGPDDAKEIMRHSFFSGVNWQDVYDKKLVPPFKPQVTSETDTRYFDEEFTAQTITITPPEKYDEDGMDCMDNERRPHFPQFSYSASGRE

SMILES	residual activity [1] [%]	residual activity [2] [%]	residual activity [3] [%]	residual activity [4] [%]	residual activity [5] [%]	residual activity [6] [%]	residual activity [7] [%]	residual activity [8] [%]	residual activity [9] [%]	residual activity [10] [%]	residual activity [11] [%]	residual activity [12] [%]	residual activity [13] [%]	residual activity [14] [%]	residual activity [15] [%]	residual activity [16] [%]	residual activity [17] [%]	residual activity [18] [%]	residual activity [19] [%]	residual activity [20] [%]
O=C(c1ccccc1)c1ccc(N2CCOCC2)cc1O	123	98	72	89	81	90	91	113	92	116	99	69	81							
N#C/C(=C\c1ccc(O)c(O)c1)C(=O)NCc1ccccc1		87	53	124	70	100		122	100			76	75	100	83					
N#C/C(=C1/Nc2ccccc2S1)c1ccnc(NCCc2cccnc2)n1			70	99	67	82	78							97	16	18	89			
CC(C)c1nn(-c2c(Cl)cccc2Cl)c2nc(Cc3ccc(OCCO)cc3)[nH]c(=O)c12		93	71	87	74	72	95			103	105	90	89	96	89	42	93	101	99	
O=c1cc(N2CCOCC2)oc2c1ccc1ccccc12		110	94	105	90	85	88			98		101	104	101	102		111			104
NCCNc1ncc(C(N)=O)c(Nc2cccc(C(F)(F)F)c2)n1	136					13		107	74			114	141	45	43					
COc1ccc(COc2ccc(Cc3cnc(N)nc3N)cc2OC)cc1	120				82															119
COc1cc2nccc(Oc3ccc(NC(=O)Nc4cc(C)on4)c(Cl)c3)c2cc1OC	105				82					13	2	108	98							57
O=c1cc(N2CCNCC2)oc2c(-c3ccccc3)cccc12		95	75		71	82	90			99	88	72	83	91	85	49	85			
